HCV inhibitor – HCV inhibition. Huh7.5.1 HCVcc-Cre infection, luciferase reporter, 44 h. Potency, µM (top dose mostly 41.8 µM), for the others: top-dose activity change, negative = inhibition, hits mostly inhibitors. actives 3.4% (n = 340,000). AID 651820; also: potency is read from the fitted curve at half-maximal effect; % is scaled to controls: 0 for no effect and ±100 for the full control effect
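Seed cells (1,000/well) for 4 h; treat with compound and infect with HCVcc-Cre, moi about 0.5. Incubate 44 h, then detect luciferase activity.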
Shiga toxin inh – blocks Shiga toxin action in Vero cells | inhibition, % at 38.7 µM | AID 2315 | actives 9.2% (n = 290,000) | Vero cells, Shiga toxin protein synthesis inhibition reporter; in the data active = inhibition mostly above about 28%, no sharp cut-off; inactive = mostly below about 43%; also: 0% is about no effect
Pf growth 96h – P. falciparum growth inhibition at 96 hour, primary screen for plastid delayed-death inhibitors; P. falciparum luciferase reporter growth, 96 h; Potency, µM (doses to about 28.7 µM), for the others: top-dose activity change, negative = inhibition, most hits filed as inhibitors; actives 6.9% (n = 320,000); also: potency is read from the fitted curve at half-maximal effect; % is scaled to controls: 0 for no effect and ±100 for the full control effect
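96 h incubation, 37 C, 5% CO2, of luciferase-reporter P. falciparum-infected RBCs (2% hematocrit, 0.05% parasitemia final) with test compounds; endpoint luminescence.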
CHX counter – affects cycloheximide protein synthesis inhibition readout, counter-screen; actives 12% (n = 300,000); max response, %; AID 2314; cell reporter, cycloheximide protein synthesis inhibition counterscreen; in the data active = max response mostly above about 13%, no sharp cut-off; inactive = mostly below about 14%; also: read at 38.3 µM for the half of the compounds with a filed dose; 0% is about no effect
Pf growth 48h – inhibits P. falciparum growth in the first generation, 48 h. P. falciparum luciferase growth in erythrocytes, 48 h. Potency, µM (doses to about 28.7 µM), inactives show at the top dose activity change, negative = inhibition, hits mostly inhibitors. actives 5.9% (n = 310,000). AID 504832; also: potency is read from the fitted curve at half-maximal effect; % is scaled to controls: 0 for no effect and ±100 for the full control effect
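Luciferase-expressing parasites in RBCs, 2% Hct / 0.1% parasitemia final; RPMI 1640 + 0.5% Albumax; 37 C, 5% CO2, one generation; luminescence read-out, lower signal = inhibition.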
HCMV inh – human cytomegalovirus inhibition; actives 4.5% (n = 410,000); AID 1259415; activity change, negative = inhibition, % at 57.5 µM; HFF cells, HCMV-luciferase reporter, 72 h; stronger effect = lower value; in the data active = activity change below about -60%; inconclusive = no clear call, values can overlap the other calls; inactive = above about -39%; also: % is scaled to controls: 0 for no effect and ±100 for the full control effect
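Compounds were evaluated in HFFs infected with an HCMV luciferase reporter virus (MOI 1 PFU/cell). Luciferase in lysates collected 72 h post infection served as the replication measure.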
Numbers without * were called inactive; ! = not confirmed by another sample; [ ] = another dose, or the depositor's remark. This is a sample that favours compounds with a hit; in the whole collection about 21% have one here. Unless noted, calls follow the shape of the dose curve; as a rule, active = well fitted inhibition curve with a large enough effect; inconclusive = small, poorly fitted or top-dose-only effect, or another doubt; inactive = no such curve, though single readings can be large or run the other way.

How did O=C(CSc1cccc(C(F)(F)F)c1)Nc1ccc(N2CCOCC2)cc1 do in these assays?
HCV inhibitor: -5%; HCMV inh: -26

What do the screens show for `CC(C)Oc1ccc(C(=O)Nc2nnc3n2CCS3)cc1`?
HCMV inh: 87

Results for Nc1c(C(=O)O)ccc2c1C(=O)c1ccccc1C2=O ?
HCV inhibitor: 23%; Shiga toxin inh: 22; Pf growth 96h: 21%; CHX counter: 1; Pf growth 48h: 7%; HCMV inh: -39

How did COc1ccc(/C=C/C(=O)c2ccc3c(c2)OCCO3)cc1[N+](=O)[O-] do in these assays?
HCV inhibitor: 32µM*; Shiga toxin inh: 8; Pf growth 96h: 8%; CHX counter: -1; Pf growth 48h: -3%; HCMV inh: 178

How did Cc1ccc(CNC(=O)CCSCc2cccc(F)c2)cc1 do in these assays?
HCV inhibitor: -6%; Shiga toxin inh: 4; Pf growth 96h: 38%; CHX counter: -2; Pf growth 48h: 14%; HCMV inh: -62*

What do the screens show for `Cc1cc(C)nc(N(C#N)CCOc2ccc(Cl)cc2)n1`?
HCV inhibitor: inconclusive; Shiga toxin inh: 39*; Pf growth 96h: inconclusive; CHX counter: 16*; Pf growth 48h: inconclusive; HCMV inh: 25

What do the screens show for `CC12CCC(c3c(CO)nn(-c4ccccc4)c31)C2(C)C` (stereo unspecified)?
HCV inhibitor: 7%; Shiga toxin inh: 11; Pf growth 96h: 10µM*; CHX counter: -1; Pf growth 48h: inconclusive; HCMV inh: 23

Results for COc1ccc(N(Cc2cccs2)C(=O)c2ccc(C(C)(C)C)cc2)cc1 ?
HCMV inh: -9

How did CCOC(=O)CNC(=O)Cc1ccc(OC)cc1 do in these assays?
HCV inhibitor: 4%; Shiga toxin inh: 20; Pf growth 96h: 7%; CHX counter: 13*; Pf growth 48h: 3%; HCMV inh: 6

How did COc1ccc(NC(=O)CN2C(=O)c3cccc4cccc2c34)c(OC)c1 do in these assays?
HCV inhibitor: 12%; Shiga toxin inh: -4; Pf growth 96h: 20%; CHX counter: -3; Pf growth 48h: 5%; HCMV inh: -12

What do the screens show for `COc1ccc(CC(=O)Nc2cccc3ncccc23)cc1OC`?
HCV inhibitor: 5%; Shiga toxin inh: 5; Pf growth 96h: -2%; CHX counter: -5; Pf growth 48h: -10%; HCMV inh: 43

What do the screens show for `COCC(O)CNc1ccccc1` (stereo unspecified)?
HCV inhibitor: -3%; Shiga toxin inh: 16; Pf growth 96h: 13µM*; CHX counter: -3; Pf growth 48h: 32%; HCMV inh: -4

Results for COc1cc([N+](=O)[O-])ccc1NC(=O)Nc1nc2c(s1)CCCC2 ?
HCV inhibitor: -10%; Shiga toxin inh: 10; Pf growth 96h: -5%; CHX counter: -2; Pf growth 48h: 1.5µM*; HCMV inh: -2

What do the screens show for `Cn1c(SCC(=O)c2ccccc2)nnc1-c1ccncc1`?
HCV inhibitor: 5%; Shiga toxin inh: -4; Pf growth 96h: -6%; CHX counter: -3; Pf growth 48h: 19%; HCMV inh: -4

What do the screens show for `CCn1cc(CNC(=O)NC2CCCCC2)c(C)n1`?
HCV inhibitor: 5%; Shiga toxin inh: 65*; Pf growth 96h: -18%; CHX counter: 19*; Pf growth 48h: 55%; HCMV inh: 51

Results for NS(=O)(=O)c1ccc(NC(=O)COC(=O)c2ccc([N+](=O)[O-])s2)cc1 ?
HCV inhibitor: -12%; Shiga toxin inh: -3; Pf growth 96h: -11%; CHX counter: -1; Pf growth 48h: 11%; HCMV inh: 0

Results for CC(=O)N1CCN(c2ccc(NC(=O)c3ccc(Cl)cc3)cc2)CC1 ?
HCV inhibitor: 7%; Shiga toxin inh: -12; Pf growth 96h: inconclusive; CHX counter: -4; Pf growth 48h: -4%; HCMV inh: -18

What do the screens show for `c1ccc(Cn2cnc3ccccc32)cc1`?
HCV inhibitor: inconclusive; Shiga toxin inh: -3; Pf growth 96h: 8.3µM*; CHX counter: -3; Pf growth 48h: 1%; HCMV inh: 14

How did Cc1cn([C@H]2C=C[C@@H](CO)O2)c(=O)[nH]c1=O do in these assays?
HCV inhibitor: -15%[8.37 µM]; Shiga toxin inh: 162*!; Pf growth 96h: inconclusive; CHX counter: 52*!; Pf growth 48h: -16%; HCMV inh: 75

Results for OC(c1ccc(-c2ccccc2)cc1)c1ncc(-c2cccc(F)c2)[nH]1 (stereo unspecified) ?
HCMV inh: -4

What do the screens show for `CCCC(=O)Nc1ccc(C(=O)n2ccc(C)n2)cc1`?
HCV inhibitor: 15%; Shiga toxin inh: 31; Pf growth 96h: 2%; CHX counter: 11*; Pf growth 48h: 39%; HCMV inh: inconclusive

Results for COC(=O)c1cc(OC)c(OC)cc1NC(=O)CC1CCCCC1 ?
HCV inhibitor: -5%; Shiga toxin inh: 3; Pf growth 96h: 19%; CHX counter: 4; Pf growth 48h: 10µM*; HCMV inh: -5

Results for COc1ccc(/C=C/C(=O)O)cc1OC ?
HCV inhibitor: 2%; Shiga toxin inh: -4; Pf growth 96h: -8%; CHX counter: -4; Pf growth 48h: 4%

What do the screens show for `CCCCn1c(=O)c2oc3ccccc3c2n(CC(=O)Nc2cc(C)ccc2C)c1=O`?
HCMV inh: 0

Results for O=C(N/N=C/C(Br)=C/c1ccccc1)c1cccnc1 ?
HCV inhibitor: -8%; Shiga toxin inh: 66*; Pf growth 96h: 10µM*; CHX counter: 38*; Pf growth 48h: 10µM*; HCMV inh: 30

What do the screens show for `CC(C)n1ncc2c(C(=O)N3CCN(Cc4ccc(Cl)s4)CC3)cc(C3CC3)nc21`?
HCV inhibitor: inconclusive; Pf growth 96h: inconclusive; Pf growth 48h: 13µM*; HCMV inh: -13

Assay outcomes from PubChem.
